Data: article PMC7862700, “An all-to-all approach to the identification of sequence-specific readers for epigenetic DNA modifications on cytosine”

How the values were obtained:
Assay in all cases: DAPPL (digital affinity profiling via proximity ligation, sequencing); 10 mM Tris-HCl pH 7.5, 50 mM NaCl, 1 mM DTT, 4% glycerol, room temperature, 30 min; GST-TFs on glutathione beads, 16-mer random dsDNA library, 0.1% formaldehyde crosslink after washing; high values mean tight binding
Conditions in all cases: protein: recombinant; tags: N-terminal GST; dsDNA, one strand shown
GABPA = molecular target: T1, GABPA (Homo sapiens, UniProt Q06546 1-454)
T1 sequence: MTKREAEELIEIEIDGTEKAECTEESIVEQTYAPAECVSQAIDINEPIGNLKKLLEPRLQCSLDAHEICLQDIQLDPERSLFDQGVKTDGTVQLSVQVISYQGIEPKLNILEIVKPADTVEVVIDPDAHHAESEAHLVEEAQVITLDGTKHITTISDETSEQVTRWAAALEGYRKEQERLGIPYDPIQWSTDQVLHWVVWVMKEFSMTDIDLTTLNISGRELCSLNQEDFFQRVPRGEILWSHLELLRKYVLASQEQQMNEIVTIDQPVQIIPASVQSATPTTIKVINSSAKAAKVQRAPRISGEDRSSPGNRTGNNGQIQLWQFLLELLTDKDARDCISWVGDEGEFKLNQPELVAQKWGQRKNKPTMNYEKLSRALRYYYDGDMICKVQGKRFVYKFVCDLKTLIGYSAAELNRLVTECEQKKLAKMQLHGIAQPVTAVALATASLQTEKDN
Procedure, shortened: (§1)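 In yeast, human transcription factors were expressed with a GST fusion, then pulled down on glutathione beads and given DNA barcodes. Pooled with a tag-only sample, they were exposed to 200 nmole of a 16-mer random double-stranded DNA library (Tris/NaCl/DTT/glycerol buffer, room temperature, 30 min), washed, crosslinked with 0.1% formaldehyde, proximity-ligated using BsaI/T4 ligase for 1 h at 37 °C, PCR-amplified and read on an Illumina NextSeq500. Each hexamer's frequency of reads for a factor, divided by the matching frequency for the tag-only sample, gives the binding signal.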

ELF1 = ELF1 (Homo sapiens, UniProt P32519 1-619)
Chain of ELF1 (P32519 whole entry): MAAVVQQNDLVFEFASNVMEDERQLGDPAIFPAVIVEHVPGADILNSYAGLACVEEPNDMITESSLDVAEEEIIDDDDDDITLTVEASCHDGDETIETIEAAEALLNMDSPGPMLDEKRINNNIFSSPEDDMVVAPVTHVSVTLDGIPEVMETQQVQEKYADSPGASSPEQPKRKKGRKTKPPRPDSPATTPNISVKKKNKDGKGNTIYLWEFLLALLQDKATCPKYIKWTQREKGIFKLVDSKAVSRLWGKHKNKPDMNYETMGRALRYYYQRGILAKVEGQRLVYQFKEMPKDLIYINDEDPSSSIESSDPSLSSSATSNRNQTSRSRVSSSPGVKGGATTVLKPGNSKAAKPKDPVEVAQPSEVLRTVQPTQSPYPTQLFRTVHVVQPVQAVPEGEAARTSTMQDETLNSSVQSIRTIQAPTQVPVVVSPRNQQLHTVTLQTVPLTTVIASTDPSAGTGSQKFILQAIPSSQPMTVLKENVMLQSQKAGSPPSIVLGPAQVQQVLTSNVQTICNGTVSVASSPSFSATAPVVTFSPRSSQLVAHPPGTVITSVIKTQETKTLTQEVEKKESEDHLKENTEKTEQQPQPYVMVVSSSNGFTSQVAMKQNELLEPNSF
Procedure, shortened: as §1

ELK3 = molecular target: T2, ELK3 (Homo sapiens, UniProt P41970 1-407)
T2 sequence: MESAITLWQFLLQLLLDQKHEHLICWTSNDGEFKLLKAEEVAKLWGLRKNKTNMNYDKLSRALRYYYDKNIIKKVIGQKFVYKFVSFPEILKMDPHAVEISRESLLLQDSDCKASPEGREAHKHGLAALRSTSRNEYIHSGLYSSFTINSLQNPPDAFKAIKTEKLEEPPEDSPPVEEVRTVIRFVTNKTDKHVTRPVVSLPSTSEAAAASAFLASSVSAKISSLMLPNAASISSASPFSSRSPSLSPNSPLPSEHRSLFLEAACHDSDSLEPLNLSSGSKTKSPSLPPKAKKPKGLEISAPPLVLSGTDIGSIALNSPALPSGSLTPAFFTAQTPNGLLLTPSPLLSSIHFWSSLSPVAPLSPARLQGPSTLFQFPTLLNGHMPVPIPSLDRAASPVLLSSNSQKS
Procedure, shortened: as §1

FEV = molecular target: T3, FEV (Homo sapiens, UniProt Q99581 1-238)
T3 sequence: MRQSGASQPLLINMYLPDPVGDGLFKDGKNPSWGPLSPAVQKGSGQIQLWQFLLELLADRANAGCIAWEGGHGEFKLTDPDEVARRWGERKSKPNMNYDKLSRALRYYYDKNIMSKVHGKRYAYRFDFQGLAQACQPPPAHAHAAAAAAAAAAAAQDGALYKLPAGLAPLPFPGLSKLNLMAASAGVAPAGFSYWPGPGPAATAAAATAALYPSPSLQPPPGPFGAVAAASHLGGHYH
Procedure, shortened: as §1

SPIC = molecular target: T4, SPIC (Homo sapiens, UniProt Q8N5J4 1-248)
T4 sequence: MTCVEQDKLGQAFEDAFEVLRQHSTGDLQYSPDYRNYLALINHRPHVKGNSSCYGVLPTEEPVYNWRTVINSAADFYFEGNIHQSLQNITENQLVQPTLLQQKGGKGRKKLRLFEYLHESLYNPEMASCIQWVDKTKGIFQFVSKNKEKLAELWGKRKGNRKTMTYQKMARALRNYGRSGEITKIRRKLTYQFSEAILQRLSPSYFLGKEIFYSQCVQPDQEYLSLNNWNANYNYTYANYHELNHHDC
Procedure, shortened: as §1

ELF4 = ELF4 (Homo sapiens, UniProt Q99607 1-663)
Chain of ELF4 (Q99607 whole entry): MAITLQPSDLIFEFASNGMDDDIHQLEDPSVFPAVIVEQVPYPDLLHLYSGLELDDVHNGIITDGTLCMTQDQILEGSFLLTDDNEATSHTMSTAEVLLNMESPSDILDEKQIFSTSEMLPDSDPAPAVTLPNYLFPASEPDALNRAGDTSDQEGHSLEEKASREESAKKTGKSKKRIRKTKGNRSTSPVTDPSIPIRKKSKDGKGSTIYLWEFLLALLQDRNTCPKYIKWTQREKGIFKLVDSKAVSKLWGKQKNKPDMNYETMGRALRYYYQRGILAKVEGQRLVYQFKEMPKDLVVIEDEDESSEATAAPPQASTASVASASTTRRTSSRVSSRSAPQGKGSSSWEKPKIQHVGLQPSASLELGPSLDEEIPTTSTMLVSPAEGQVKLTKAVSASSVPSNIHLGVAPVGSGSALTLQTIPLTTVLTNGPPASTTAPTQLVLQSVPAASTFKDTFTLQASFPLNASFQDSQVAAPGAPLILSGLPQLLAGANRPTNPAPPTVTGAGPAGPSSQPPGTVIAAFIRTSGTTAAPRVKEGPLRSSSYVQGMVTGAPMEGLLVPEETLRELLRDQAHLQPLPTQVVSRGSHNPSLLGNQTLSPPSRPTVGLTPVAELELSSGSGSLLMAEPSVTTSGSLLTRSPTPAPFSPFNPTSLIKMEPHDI
Procedure, shortened: as §1

ELK4 = molecular target: T5, ELK4 (Homo sapiens, UniProt P28324-2 1-405)
T5 sequence: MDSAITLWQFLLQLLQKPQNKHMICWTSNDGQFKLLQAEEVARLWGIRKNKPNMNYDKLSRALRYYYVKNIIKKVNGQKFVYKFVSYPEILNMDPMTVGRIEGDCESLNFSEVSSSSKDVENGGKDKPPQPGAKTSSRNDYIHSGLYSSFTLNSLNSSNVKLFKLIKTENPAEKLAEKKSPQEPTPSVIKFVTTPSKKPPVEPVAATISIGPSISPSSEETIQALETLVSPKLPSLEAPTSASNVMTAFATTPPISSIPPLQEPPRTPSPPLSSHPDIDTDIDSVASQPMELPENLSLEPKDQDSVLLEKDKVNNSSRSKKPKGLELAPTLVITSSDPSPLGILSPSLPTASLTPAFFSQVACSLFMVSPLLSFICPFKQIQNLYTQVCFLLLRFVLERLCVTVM
Procedure, shortened: as §1

ETV1 = ETV1 (Homo sapiens, UniProt P50549 1-477)
Chain of ETV1 (P50549 whole entry): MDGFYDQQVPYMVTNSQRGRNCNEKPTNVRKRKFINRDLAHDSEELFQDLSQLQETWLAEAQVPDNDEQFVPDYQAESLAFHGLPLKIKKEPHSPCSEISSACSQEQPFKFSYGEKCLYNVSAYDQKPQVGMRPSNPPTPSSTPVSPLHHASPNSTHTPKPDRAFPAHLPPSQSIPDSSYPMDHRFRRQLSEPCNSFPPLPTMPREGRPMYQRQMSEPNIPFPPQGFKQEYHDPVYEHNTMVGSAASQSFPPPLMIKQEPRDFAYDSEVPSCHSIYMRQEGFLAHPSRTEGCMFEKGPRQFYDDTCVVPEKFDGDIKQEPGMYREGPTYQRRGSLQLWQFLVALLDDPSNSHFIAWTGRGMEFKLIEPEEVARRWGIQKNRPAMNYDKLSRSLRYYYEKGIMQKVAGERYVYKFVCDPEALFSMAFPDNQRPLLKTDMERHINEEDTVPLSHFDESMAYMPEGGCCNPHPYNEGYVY
Procedure, shortened: as §1

ETV3L = molecular target: T6, ETV3L (Homo sapiens, UniProt Q6ZN32 1-361)
T6 sequence: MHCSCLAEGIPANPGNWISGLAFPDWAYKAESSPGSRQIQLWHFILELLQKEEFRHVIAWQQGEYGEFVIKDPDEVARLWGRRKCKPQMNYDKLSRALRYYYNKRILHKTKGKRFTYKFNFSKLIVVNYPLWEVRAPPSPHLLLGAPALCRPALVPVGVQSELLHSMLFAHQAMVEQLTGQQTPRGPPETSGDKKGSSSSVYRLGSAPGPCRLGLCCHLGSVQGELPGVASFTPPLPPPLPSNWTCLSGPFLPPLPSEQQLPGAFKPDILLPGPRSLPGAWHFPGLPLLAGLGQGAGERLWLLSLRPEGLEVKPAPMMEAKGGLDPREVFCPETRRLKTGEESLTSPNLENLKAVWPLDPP
Procedure, shortened: as §1

SPDEF = molecular target: T7, SPDEF (Homo sapiens, UniProt O95238 1-335)
T7 sequence: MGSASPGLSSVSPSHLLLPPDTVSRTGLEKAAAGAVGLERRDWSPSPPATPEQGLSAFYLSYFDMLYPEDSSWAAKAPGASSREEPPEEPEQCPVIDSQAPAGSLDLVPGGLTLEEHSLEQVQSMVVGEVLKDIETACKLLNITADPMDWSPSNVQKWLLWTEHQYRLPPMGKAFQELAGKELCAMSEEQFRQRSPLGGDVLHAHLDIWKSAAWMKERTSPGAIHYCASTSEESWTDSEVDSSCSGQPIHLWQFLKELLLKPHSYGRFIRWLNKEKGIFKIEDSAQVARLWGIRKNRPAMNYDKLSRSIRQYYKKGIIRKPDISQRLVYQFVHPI
Procedure, shortened: as §1

ELF5 = molecular target: T8, ELF5 (Homo sapiens, UniProt Q9UKW6-2 1-255)
T8 sequence: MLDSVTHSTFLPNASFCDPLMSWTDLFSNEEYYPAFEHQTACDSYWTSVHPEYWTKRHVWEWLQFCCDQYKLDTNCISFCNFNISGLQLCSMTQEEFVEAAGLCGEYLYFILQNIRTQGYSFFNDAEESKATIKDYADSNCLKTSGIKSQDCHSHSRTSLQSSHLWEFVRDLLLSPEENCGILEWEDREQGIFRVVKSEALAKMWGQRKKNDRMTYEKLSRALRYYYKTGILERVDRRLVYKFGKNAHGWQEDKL
Procedure, shortened: as §1

ETV3 = molecular target: T9, ETV3 (Homo sapiens, UniProt P41162-2 1-143)
T9 sequence: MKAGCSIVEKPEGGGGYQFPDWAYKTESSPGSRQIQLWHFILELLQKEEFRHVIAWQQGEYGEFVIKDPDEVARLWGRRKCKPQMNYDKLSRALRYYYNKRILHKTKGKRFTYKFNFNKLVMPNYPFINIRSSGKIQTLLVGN
Procedure, shortened: as §1

ELK1 = molecular target: T10, ELK1 (Homo sapiens, UniProt P19419 1-428)
T10 sequence: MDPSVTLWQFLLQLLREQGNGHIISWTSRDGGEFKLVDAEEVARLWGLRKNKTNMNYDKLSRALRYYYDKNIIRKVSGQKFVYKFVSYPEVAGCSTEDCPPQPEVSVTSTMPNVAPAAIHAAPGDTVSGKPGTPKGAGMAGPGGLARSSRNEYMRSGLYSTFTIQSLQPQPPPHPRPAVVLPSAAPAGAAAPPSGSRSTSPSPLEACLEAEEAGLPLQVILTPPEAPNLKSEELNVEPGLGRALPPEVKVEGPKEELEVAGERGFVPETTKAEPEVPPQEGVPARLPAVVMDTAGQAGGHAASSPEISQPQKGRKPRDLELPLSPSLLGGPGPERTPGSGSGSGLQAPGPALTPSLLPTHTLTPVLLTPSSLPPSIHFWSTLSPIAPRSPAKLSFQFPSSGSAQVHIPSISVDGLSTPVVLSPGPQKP
Procedure, shortened: as §1

EHF = molecular target: T11, EHF (Homo sapiens, UniProt Q9NZC4 1-300)
T11 sequence: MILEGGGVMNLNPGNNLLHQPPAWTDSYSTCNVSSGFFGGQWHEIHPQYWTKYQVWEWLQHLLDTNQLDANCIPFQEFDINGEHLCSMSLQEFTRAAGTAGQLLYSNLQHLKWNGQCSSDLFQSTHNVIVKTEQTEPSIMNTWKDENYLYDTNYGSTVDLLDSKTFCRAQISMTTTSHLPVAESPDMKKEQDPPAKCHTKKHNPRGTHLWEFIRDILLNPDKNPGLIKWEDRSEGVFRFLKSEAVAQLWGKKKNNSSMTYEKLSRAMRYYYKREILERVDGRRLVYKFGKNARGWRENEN
Procedure, shortened: as §1

ELF3 = molecular target: T12, ELF3 (Homo sapiens, UniProt P78545 1-371)
T12 sequence: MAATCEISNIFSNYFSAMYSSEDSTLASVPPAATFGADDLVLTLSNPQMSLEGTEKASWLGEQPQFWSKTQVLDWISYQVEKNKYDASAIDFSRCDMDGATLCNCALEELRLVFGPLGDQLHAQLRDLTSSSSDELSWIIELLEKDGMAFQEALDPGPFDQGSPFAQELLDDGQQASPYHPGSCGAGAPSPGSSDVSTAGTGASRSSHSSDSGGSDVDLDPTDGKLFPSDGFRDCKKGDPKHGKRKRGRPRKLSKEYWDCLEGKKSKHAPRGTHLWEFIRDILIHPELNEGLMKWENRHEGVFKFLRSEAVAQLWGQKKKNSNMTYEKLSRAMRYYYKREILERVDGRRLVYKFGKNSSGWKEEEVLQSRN
Procedure, shortened: as §1

Sequence: CGCCAC
- binding signal (GABPA): 1.04 fold enrichment (6-mer frequency, TF over GST control)
- binding signal (ELF1): 1.08 fold enrichment (6-mer frequency, TF over GST control)
- binding signal (ELK3): 1.04 fold enrichment (6-mer frequency, TF over GST control)
- binding signal (FEV): 1.11 fold enrichment (6-mer frequency, TF over GST control)
- binding signal (SPIC): 1.02 fold enrichment (6-mer frequency, TF over GST control)
- binding signal (ELF4): 1.03 fold enrichment (6-mer frequency, TF over GST control)
- binding signal (ELK4): 1.07 fold enrichment (6-mer frequency, TF over GST control)
- binding signal (ETV1): 1.06 fold enrichment (6-mer frequency, TF over GST control)
- binding signal (ETV3L): 1.03 fold enrichment (6-mer frequency, TF over GST control)
- binding signal (SPDEF): 1.05 fold enrichment (6-mer frequency, TF over GST control)
- binding signal (ELF5): 1.05 fold enrichment (6-mer frequency, TF over GST control)
- binding signal (ETV3): 1.02 fold enrichment (6-mer frequency, TF over GST control)

Sequence: GTTGGC
- binding signal (SPIC): 1.09 fold enrichment (6-mer frequency, TF over GST control)

Sequence: TGGTGA
- binding signal (ELK1): 1.04 fold enrichment (6-mer frequency, TF over GST control)
- binding signal (EHF): 1.09 fold enrichment (6-mer frequency, TF over GST control)
- binding signal (SPIC): 1.02 fold enrichment (6-mer frequency, TF over GST control)
- binding signal (ELK4): 1.04 fold enrichment (6-mer frequency, TF over GST control)
- binding signal (ELF3): 1.03 fold enrichment (6-mer frequency, TF over GST control)

Sequence: GTTGTC
- binding signal (SPIC): 1.1 fold enrichment (6-mer frequency, TF over GST control)
- binding signal (ELK4): 1.02 fold enrichment (6-mer frequency, TF over GST control)
